Data published in PubChem BioAssay (NCATS).

What follows are compounds tested against Glucocorticoid receptor (Homo sapiens) (UniProt P04150) (assay: GR-GFP Redistribution (AID 450)). Details: U2OS GR-GFP nuclear translocation, laser cytometry, 2 h; series mostly up to 20.6 µM;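 active = compounds whose dose series gives a full or clear partial fitted curve of increased nuclear translocation; inconclusive = weak partial curve or effect only at the top dose; inactive = no dose-dependent translocation response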.
Potency is read from the fitted curve at half-maximal effect.

Chain of Glucocorticoid receptor (Homo sapiens) (P04150 whole entry, looked up): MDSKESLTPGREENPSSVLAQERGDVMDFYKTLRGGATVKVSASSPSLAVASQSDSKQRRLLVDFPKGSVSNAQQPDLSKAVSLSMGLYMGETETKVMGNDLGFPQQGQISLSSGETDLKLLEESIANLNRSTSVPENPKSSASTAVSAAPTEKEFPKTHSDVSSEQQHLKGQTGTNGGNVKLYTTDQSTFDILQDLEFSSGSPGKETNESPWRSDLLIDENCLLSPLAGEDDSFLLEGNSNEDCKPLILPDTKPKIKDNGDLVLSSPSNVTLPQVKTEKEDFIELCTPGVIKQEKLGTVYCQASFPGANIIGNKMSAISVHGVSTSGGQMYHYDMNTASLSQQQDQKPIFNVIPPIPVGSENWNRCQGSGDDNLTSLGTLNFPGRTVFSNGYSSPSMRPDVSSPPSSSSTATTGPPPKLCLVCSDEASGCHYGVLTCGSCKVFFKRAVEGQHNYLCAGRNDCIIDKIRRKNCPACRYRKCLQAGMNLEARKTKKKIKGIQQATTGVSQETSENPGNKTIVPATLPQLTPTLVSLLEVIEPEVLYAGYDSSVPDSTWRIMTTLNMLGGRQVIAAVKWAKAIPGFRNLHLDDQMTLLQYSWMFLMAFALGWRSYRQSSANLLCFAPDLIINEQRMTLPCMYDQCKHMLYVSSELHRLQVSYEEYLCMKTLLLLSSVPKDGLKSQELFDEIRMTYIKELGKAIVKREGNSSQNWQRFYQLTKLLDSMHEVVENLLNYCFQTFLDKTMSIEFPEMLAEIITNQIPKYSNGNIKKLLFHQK

Potency, inactive:
Cc1ccc(-n2ncc3c(NCc4ccc5c(c4)OCO5)ncnc32)c(C)c1 > 20.6 µM
Cc1ccc(OCC(O)CNS(=O)(=O)c2ccccc2C(=O)O)cc1 (centres undefined) > 20.6 µM
CCC[C@@H]1C[C@@H](C(=O)N[C@H]([C@@H](C)O)[C@H]2O[C@H](SC)[C@H](O)[C@@H](O)C2O)N(C)C1 (some centres undefined) > 20.6 µM
COc1ccc(-c2nn3c(C4CCCCC4)nnc3s2)cc1OC > 20.6 µM
O=C(CCC1CCCC1)N1CCC(N2CCN(c3ccccc3)CC2)CC1 > 20.6 µM
CCOC(=O)C1CCN(c2nc3ccccc3nc2C(C#N)C(=O)OC(C)C)CC1 (centres undefined) > 20.6 µM
Cc1c(C2Nc3ccccc3NC3=C2C(=O)CC(C)(C)C3)cnn1C (centres undefined) > 20.6 µM
COc1ccc(OCC(O)Cn2c(Nc3cccc(C)c3)nc3c2c(=O)n(C)c(=O)n3C)cc1 (centres undefined) > 20.6 µM
CC(C)(C)n1cnc2cc(NS(=O)(=O)c3ccc(Br)cc3)ccc21 > 20.6 µM
Cc1cc(N/C=C/C(=O)c2cccc3ccccc23)no1 > 20.6 µM
COc1cccc(N2CCN(c3ncnc4c3[nH]c3ccccc34)CC2C)c1 (centres undefined) > 20.6 µM
COC(=O)c1ccn(C(=O)c2ccc(Cl)cc2)n1 > 20.6 µM
CCCn1c(SCC(N)=O)nc2c(c1=O)C1(CCCC1)Cc1ccccc1-2 > 20.6 µM
N#CC(C(=O)Nc1ccc(Cl)c(Cl)c1)=C1Nc2ccccc2N1 > 20.6 µM
CC(=NC1CCCC1)c1c(C)[nH]n(-c2nc3ccccc3s2)c1=O > 20.6 µM
C=CCn1c(=S)[nH]c2nc3c(cc2c1=O)COC(C)(C)C3 > 20.6 µM
CC1CCc2cc(F)cc3c(O)c(C(=O)NCC4CCCO4)c(=O)n1c23 (centres undefined) > 20.6 µM
CC1CCc2cc(F)cc3c(O)c(C(=O)Nc4cnccn4)c(=O)n1c23 (centres undefined) > 20.6 µM
O=C1C(=O)N(Cc2cccnc2)C(c2ccccn2)/C1=C(/O)c1ccc(F)cc1 (centres undefined) > 20.6 µM
CCCOc1ccc(N2C(=O)C3ON(c4ccccc4)C(c4ccc(O)c(OC)c4)C3C2=O)cc1 (centres undefined) > 20.6 µM
COc1ccc(Oc2nc3c(c(=O)n(C)c(=O)n3C)n2Cc2cccc(OC)c2)cc1 > 20.6 µM
Cc1cc(C)n(S(=O)(=O)Cc2ccccc2)n1 > 20.6 µM
C=CCOC(=O)C1=C(C)NC(SCC(=O)N(CC)CC)=C(C#N)C1c1ccccc1 (centres undefined) > 20.6 µM
CCOc1ccc(CC2CC(=O)NC2=O)cc1 (centres undefined) > 20.6 µM
COc1cccc(C2=CC(c3ccccc3)n3nnnc3N2)c1 (centres undefined) > 20.6 µM
CC(C)c1[nH]c(=O)c(C#N)c2c1CSC(C)(C)C2 > 20.6 µM
Cn1c(=O)c2c(nc(Oc3ccc4c(c3)OCO4)n2Cc2ccc(Br)cc2)n(C)c1=O > 20.6 µM
CNC(=O)c1cc2c(ccc3ccccc32)oc1=N > 20.6 µM
CCC1(C)Cc2c(C#N)c(N)sc(=S)c2CO1 (centres undefined) > 20.6 µM
O=C(c1ccc2c3c(cccc13)C(=O)N(O)C2=O)N1CCCCC1 > 20.6 µM
CCOC(=O)C1=C(C)N=C2SC(C)C(=O)N2C1c1ccc(C(=O)OC)cc1 (centres undefined) > 20.6 µM
Cc1ccc(Cn2ncc3c(N4CCN(c5ccc(C)cc5)CC4)ncnc32)cc1 > 20.6 µM
CCn1cc(C(=O)NCc2ccco2)c(=O)c2cc(F)c(N3CCN(C(=O)c4ccco4)CC3)cc21 > 20.6 µM
COc1cc(C2C(C#N)=C(N)Oc3cc(C)n(Cc4ccccn4)c(=O)c32)cc2c1OCO2 (centres undefined) > 20.6 µM
CCN1CCc2c(C#N)c(N3CCCCC3)nc(N3CCOCC3)c2C1 > 20.6 µM
CSc1nnc(C)c(=O)[nH]1 > 20.6 µM
CC1(C(=O)O)CCC(C(=O)NC2CCCCCC2)C1(C)C (centres undefined) > 20.6 µM
Cc1ccc(-c2nnc(-c3ccccc3)o2)cc1Br > 20.6 µM
CCOc1ccc(S(=O)(=O)N(C)CCO)cc1-c1nc2c(C(C)(C)C)nn(C)c2c(=O)[nH]1 > 20.6 µM
